Screens from PubChem BioAssay.
JMJD2A Tudor inh: blocks the human JMJD2A Tudor domain | hit rate 4.4% among 390,000 | Potency, µM (series often up to 114 µM), for inactives: at the top dose activity change, negative = inhibition, actives largely listed as inhibitors | AlphaScreen JMJD2A-Tudor / H3K4me3 peptide binding; note: potency is the fitted concentration of half-maximal effect; % is set by controls: 0 for no effect and ±100 for the full control effect; nearly all actives have a fitted effect of over 50% in size
PLK1 PBD inh: blocks phosphopeptide binding to human PLK1 polo-box domain. P53350. hit rate 2.8% among 360,000. Potency, µM, for inactives: max response, negative = inhibition, usual class: inhibitors. AID 720504. Plk1 PBD binding of FITC phosphopeptide, fluorescence polarization; note: potency is the fitted concentration of half-maximal effect; series mostly up to about 57 µM; % is set by controls: 0 for no effect and ±100 for the full control effect; nearly all actives have a fitted effect of over 65% in size
PI5P4Ka inh: PI5P4K alpha (human) kinase inhibition. max response, %. hit rate 1.2% among 330,000. PI5P4Kalpha enzyme, ADP-Glo luminescence, 60 min; active compounds read low. P48426; active = max response of -50% or lower; inconclusive = between -30% and -50%; inactive = -30% or higher; note: value at the top dose of about 77 µM; % is set by controls: 0 for no effect and ±100 for the full control effect
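Controls without substrate or without enzyme flank wells where PI5P4Kalpha converts substrate using 5 microM ATP (final). Incubation lasts 60 minutes at room temperature; ADP formed is read by ADP-Glo luminescence.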
BAZ2B inh: inhibitors of human BAZ2B bromodomain; Q9UIF8; AlphaScreen BAZ2B-H3K14Ac peptide displacement; Potency, µM (top dose mostly 114 µM), without a hit: at the highest dose activity change, negative = inhibition, actives largely listed as inhibitors; hit rate 4.4% among 360,000; AID 504333; note: potency is the fitted concentration of half-maximal effect; % is set by controls: 0 for no effect and ±100 for the full control effect; nearly all actives have a fitted effect of over 60% in size
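AlphaScreen luminescence quantifies BAZ2B engagement of H3K14Ac peptide; the protein and biotinylated peptide are both at 50 nM final, buffer PBS pH 7.4 with 0.01% Tween-20, all steps at room temperature.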
G9a inh: inhibitors of human histone lysine methyltransferase G9a | Q96KQ7 | G9a H3K9 monomethylation, AlphaScreen, 2 h | Potency, µM (top dose mostly 102 µM), for inactives: at the highest dose activity, negative = inhibition, hits mostly inhibitors | hit rate 8.8% among 350,000 | AID 504332; note: potency is the fitted concentration of half-maximal effect; % is set by controls: 0 for no effect and ±100 for the full control effect; nearly all actives have a fitted effect of over 75% in size
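AlphaScreen detection with an anti-monomethyl H3K9 antibody quantified product after a 2 h room-temperature reaction containing 500 nM biotinylated H3K9 peptide, 20 µM SAM and 20 nM enzyme, which had been preincubated 15 min with compound.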
HP1b binding inh: inhibitors of HP1-beta chromodomain binding to methylated histone tails; P83916; AlphaScreen HP1-beta / biotin-H3K9me3 peptide binding; hit rate 0.56% among 390,000; Potency, µM (top dose mostly 114 µM), without a hit: at the highest dose activity change, negative = inhibition, most hits filed as inhibitors; note: potency is the fitted concentration of half-maximal effect; nearly all actives have a fitted effect of over 70% in size
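AlphaScreen: HP1-beta (50 nM) preformed 30 min with biotin-H3(1-18)K9me3 peptide (50 nM) in PBS pH 7.4, 0.01% Tween-20. Compound added for 30 min at RT, then streptavidin donor/nickel chelate acceptor beads (10 ug/mL) for 30 min.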
* hit, by the source's call; ? = inconclusive; / = no result shown; ! = a repeat was not active; [ ] = dose if it differs, or a comment. An excerpt weighted towards active compounds, which were near 12% of everything screened. Unless noted, calls come from the whole dose curve; as a rule, active = well fitted curve in the direction sought with a large enough effect; inconclusive = small, poorly fitted or top-dose-only effect, or another doubt; inactive = no such curve, though single readings can be large; an effect the other way counts as inactive or inconclusive.

SMILES	JMJD2A Tudor inh	PLK1 PBD inh	PI5P4Ka inh	BAZ2B inh	G9a inh	HP1b binding inh
N#CC1c2ccccc2-n2nncc2CN1C(=O)CCc1ccccc1 (stereo unspecified)	-8%	-3%	4	/	/	52%
Cc1ccc(N2C(=O)NC(=O)/C(=C/c3cnn(-c4ccc(C)cc4)c3)C2=O)cc1	-8%	1.2µM*	-16	2%	3.5µM*	46%
Nc1nc2[nH]c(=O)cnc2c(=O)[nH]1	/	/	/	/	36%[12.7 µM]	/
O=C(COc1ccccc1Cl)N1CCN(CCc2ccncc2)CC1	-11%	/	/	?	-7%[59 µM]	58%
N[C@@H](Cn1ccc(=O)c(O)c1)C(=O)O	/	/	/	/	10µM*	/
COc1cc(/C=C2\C(=O)NC(=O)N(c3ccc(C)cc3)C2=O)cc(OC)c1O	-3%	?	-23	4%	20µM*	25%
COc1c(OP2(=S)OCC(C)(C)CO2)cnn(C2CCCCC2)c1=O	/	-13%	6	/	/	/
COc1ccc(CNC(=O)CSCc2cnn(-c3ccccc3)c2-n2cccc2)cc1OC	-30%	/	/	28µM*	-40%[59 µM]	-13%
Fc1ccc(CN2CCN(c3ccc(Cl)cc3)CC2)cc1	-23%	-12%	0	-16%	-32%	15%
COc1ccc(CN2CCN(c3ccccc3F)CC2)cc1O	3.2µM*	1%	0	?	10µM*	?
Cc1ccccc1CN1CCN(C(=O)Cc2ccccc2)CC1	11µM*	-10%	-1	25µM*	16µM*	22µM*
CCOc1ccc(/C=C2/C(=O)NC(=O)N(CCc3ccc(F)cc3)C2=O)cc1	-15%	2.7µM*	-55*	-26%	?	21%
CN1C[C@H](C(=O)N[C@]2(C)O[C@@]3(O)C4CCCN4C(=O)[C@H](Cc4ccccc4)N3C2=O)C[C@@H]2c3cccc4[nH]cc(c34)C[C@H]21 (stereo partly specified)	/	/	/	/	17%[12.7 µM]	/
C[C@]12CC[C@H]3[C@@H](CCC4C[C@H](O)CC[C@@]43C)[C@@H]1CC[C@@H]2O (stereo partly specified)	/	/	/	/	10%[12.7 µM]	/
CC(C)n1c(=O)c(C=Nc2cccc([N+](=O)[O-])c2)c(O)n(CCc2ccccc2)c1=O	?	6%	-1	?	10µM*	-7%
C[C@H](NC(=O)[C@@H](N)Cc1ccc(O)cc1)C(=O)NCC(=O)N(C)[C@@H](Cc1ccccc1)C(=O)N[C@H](CO)CCS(C)=O (stereo partly specified)	/	/	/	/	21%[59 µM]	/
COc1cc(/C=C/c2nc3ccccc3c(=O)n2-c2ccccc2O)ccc1O	-15%	58%	1	-19%	-47%	8%
O=c1[nH]c(=O)n(-c2cccc3ccccc23)c(O)c1C=NCCCn1ccnc1	-6%	-8%	8	56µM*	-7%	30%
O=c1cccc2n1CC1CC2CN(Cc2c(Cl)cccc2Cl)C1 (stereo unspecified)	-36%	1%	/	56µM*	35µM*	8%
CSc1ccc(CN2CCN(C(=O)COc3ccc(C)cc3)CC2)cc1	8.9µM*	-4%	3	56µM*	10µM*	?
Nc1c(C(=O)Nc2ccc(F)c(Cl)c2)sc2nc3c(cc12)N1CCC3CC1	?	/	/	-17%	8.9µM*	63%
CSc1nc(N)c(N=Nc2ccc([As](=O)(O)O)cc2)c(=O)[nH]1	?	11µM*	-18	-18%	8.9µM*	41%
COc1cccc(N2C(=O)CC(=O)NC2=O)c1	-25%	-13%	/	-7%	?	3%
COC(=O)[C@@H]1N=C(c2ccc(OC)cc2)O[C@]12C(=O)N(C)c1ccc(Cl)cc12	/	-11%	4	/	/	/
Cc1ccc2cc3cc(C(=O)N4CCC5(CC4)OCCO5)oc3nc2c1	1%	-11%	-6	7%	7%[0.0925 µM]	21%
SMILES	JMJD2A Tudor inh	PLK1 PBD inh	PI5P4Ka inh	BAZ2B inh	G9a inh	HP1b binding inh
C[C@]12CC[C@H]3C(=CCc4cc(O)ccc43)[C@@H]1CCC2=O	-22%	-18%	4	1%	-18%[59 µM]	26%
CC[C@H]1CN2CCc3cc(OC)c(OC)cc3[C@H]2C[C@@H]1C[C@@H]1NCCc2cc(OC)c(OC)cc21	/	/	/	/	20%[59 µM]	/
Cc1ccsc1C(=O)C1CCCN(Cc2ccccc2O)C1 (stereo unspecified)	7%[57.1 µM]	-6%	-10	-3%	/	48%
CC(=O)O/C(=C1\CC2C3CC=C4CC(OC(C)=O)CCC4(C)C3CCC2(C)C1=O)C(F)(F)F (stereo unspecified)	-27%	-4%	27	/	/	5%
CCCOP(=O)(OCCC)C(Nc1ccc(C(C)C)cc1)c1ccc([N+](=O)[O-])cc1 (stereo unspecified)	?	2%	/	56µM*	?	-23%
C[N+]1([O-])[C@@H]2CC[C@H]1CC(OC(=O)[C@@H](CO)c1ccccc1)C2 (stereo partly specified)	/	/	/	/	22%[5.15 µM]	/
CC(=O)Nc1ccc(N(C(=O)Cn2nnc3ccccc32)C(C(=O)NC2CCCC2)c2ccc(O)c(O)c2)cc1 (stereo unspecified)	-17%	-16%	-2	-18%	50µM*	-15%
O=C(Nc1ccc2nc(-c3cccs3)c(-c3cccs3)nc2c1)NC1CC1	4%	-10%	/	3%	-2%[59 µM]	57%
CCC1([N+](=O)[O-])COP(N)(=O)OC1 (stereo unspecified)	-8%	2%	1	/	/	12%
CN1C(=O)NC(=O)/C(=C\c2ccc([N+](=O)[O-])o2)C1=O	16µM*	2.7µM*	-102*	35µM*	13µM*	25µM*
COc1ccc(N2C(=O)CC(N3CC=C(c4ccccc4)CC3)C2=O)cc1 (stereo unspecified)	-23%	-13%	-17	-11%	10µM*	0%
COc1ccccc1CNCCc1ccc(F)cc1	32µM*	-11%	3	50µM*	-12%	?
O=C1C(=O)N(c2nccs2)C(c2ccccc2)/C1=C(\O)c1ccc2c(c1)OCCO2 (stereo unspecified)	/	/	/	?	1%[0.0925 µM]	/
CC/C(=N\Nc1ccccc1)c1c(O)[nH]c(=O)[nH]c1=O	-19%	7%	0	0%	45µM*	29%
O=C(c1ccccc1F)c1cn(CC(=O)N2CCCC2)c2ccccc12	?	3µM*	?	14%	10%	?
CN1Cc2c(ccc3c2OCO3)[C@@H]2[C@@H](O)Cc3cc4c(cc3[C@@H]21)OCO4	/	/	/	/	21%[21.5 µM]	/
COc1cc(CN2CCN(C(=O)COc3ccccc3)CC2)cc(OC)c1OC	3.2µM*	1%	5	?	?	-20%
CCC(C)N1C(=O)/C(=C/c2ccc3c(c2)CCN3CCCCl)C(=O)NC1=S (stereo unspecified)	50µM*	0.95µM*	-67*	50µM*	13µM*	?
O=C(CCC1N=C2c3ccccc3N=C(SCc3cccc(Cl)c3)N2C1=O)N1CCN(c2ccccc2)CC1 (stereo unspecified)	-31%	/	/	-27%	?	15%
O=C(O)Cc1cnc[nH]1	7.1µM*	-12%	-3	/	9.5µM*!	20%
COc1ccc(N(C)C(=O)Cn2c(=O)oc3ccccc32)c(OC)c1	0%	-10%	-3	-2%	45µM*	?
